# Screens deposited in PubChem by several laboratories.
# tim23-1 inh: inhibits growth of tim23-1 mutant yeast. S. cerevisiae tim23-1 growth, BacTiter-Glo luminescence, 24 h. inhibition, % at 20 µM. 330,000 compounds, 1.3% hits. AID 463212;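 active = growth inhibition of the mutant yeast at or above 50%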;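 also: temperature-sensitive mutant grown at 25 °C; plate controls were DMSO-treated mutant yeast for no effect and medium wells lacking yeast for full effect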
# TIM10 inh: TIM10 yeast growth inhibition; S. cerevisiae TIM10 strain growth, BacTiter-Glo luminescence, 24 h; inhibition, % at 10 µM; 330,000 compounds, 1.4% hits; AID 463195;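 active = inhibition of 40% or more at the single tested concentration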;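 also: wild-type TIM10 isogenic control strain grown at permissive 25 °C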
# tim10-1 inh: inhibits growth of tim10-1 mutant yeast. S. cerevisiae tim10-1 ts strain growth, BacTiter-Glo, 24 h. 330,000 compounds, 2.2% hits. inhibition, % at 20 µM;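 active = inhibition of at least 40%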;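 also: mutant grown at 25 °C; 0% = DMSO wells with yeast and 100% = wells holding no yeast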
# NALP3 yeast inh: inhibitors of NALP3 inflammasome in yeast; 330,000 compounds, 0.39% hits; inhibition, % at 10 µM; AID 2825; Yeast reconstituted NLRP3/ASC/caspase-1, beta-gal luminescence, 24 h;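 active = inhibition of 50% or more; inactive = inhibition below 50%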;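 also: plate controls were induced DMSO wells for no effect and uninduced yeast grown without galactose for full effect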
# SKKanGAS inh: SKKanGAS growth inhibition; S. pyogenes SKKanGAS, kanamycin growth, BacTiter-Glo, 6 h; inhibition, % at 7.5 µM; 300,000 compounds, 1.3% hits;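 active = mean replicate score, as percent of positive control median, at least 50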;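 also: strain carries kanamycin resistance gene driven by streptokinase promoter and grows in 40 µg/ml kanamycin; loss of luminescence reflects streptokinase promoter inhibition or plain growth inhibition; 0% = median of DMSO wells and 100% = positive control at its reference dose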
# The depositor's hits bear a star; / = no result shown. This is a sample that favours compounds with a hit; in the whole collection about 4.6% have one here.
SMILES,tim23-1 inh,TIM10 inh,tim10-1 inh,NALP3 yeast inh,SKKanGAS inh
CCCN(CCC)S(=O)(=O)c1ccc(C(=O)Nc2nnc(-c3cccc(OC)c3)o2)cc1,7,7,36,6,108*
COC(=O)C(Cc1ccc(O)cc1)NC(=O)C1CCN(S(=O)(=O)c2ccc(C)cc2)CC1 (configuration not stated),3,0,-1,18,0
Nc1nonc1-c1nc2ccccc2n1CC(=O)N/N=C\c1ccc(-c2ccc(Cl)cc2)o1,-9,-21,20,-4,99*
CCOc1ccc(NC(=S)N=Nc2c(O)[nH]c3ccccc23)cc1,23,16,18,22,101*
NS(=O)(=O)c1ccc(NNC(=O)c2ccccc2C(=O)O)cc1,0,12,2,11,-4
COc1ccc(/C=C2\Sc3ccc(C(=O)N4CCN(Cc5ccccc5)CC4)cc3N(C)C2=O)cc1OC,22,-2,11,2,71*
CCN(CC)CCCNc1nc(N)c([N+](=O)[O-])c(N2CCCCCC2)n1,-4,-1,11,9,66*
C/C(=N\NC(=O)COc1ccc(C)cc1C(C)C)c1cc2ccccc2o1,23,19,29,24,57*
O=C(Nc1cccc(Cl)c1)Nc1csc([N+](=O)[O-])c1,32,18,1,47,51*
COc1ccc(Cl)cc1C(=O)NNC(=O)c1cc2ccccc2o1,-18,-13,-3,5,/
COc1ccc(CCNC(=O)C2CCCN(S(=O)(=O)c3cc(C)ccc3OC)C2)cc1OC (configuration not stated),12,-1,-9,4,-2
O=C(Nc1nnc(-c2cc(Cl)ccc2Cl)o1)C1=COCCO1,21,-8,8,14,5
CCCC1=NN2C(=N)/C(=C\c3cc(C)n(-c4cc(C)cc(C)c4)c3C)C(=O)N=C2S1,11,6,5,1,72*
Cc1ccnc2c1ccc1ccccc12,19,-7,12,17,-8
Cc1cccc2sc(NNC(=O)c3ccc(S(=O)(=O)N4CCCC(C)C4)cc3)nc12 (configuration not stated),/,/,/,/,91*
COc1ccc2cc3c(N)nn(C(=O)C4CCC(C(C)(C)C)CC4)c3nc2c1 (configuration not stated),18,-4,-23,10,93*
O=C1NC(=Nc2ccc(Cl)cc2)SC1Cc1cc(Cl)ccc1Cl (configuration not stated),9,11,14,6,82*
Cc1cccc(Nc2nc(N)nc(CN3CCN(c4ccccc4F)CC3)n2)c1,24,26,32,3,72*
Cc1cc(C(C)(C)C)cc(C)c1COC(=O)c1cccnc1,14,13,13,11,64*
COc1ccc(C#Cc2ccc3c(=O)c4ccccc4n(C)c3c2)cc1,16,21,29,15,76*
O=C(Nc1ccc(-c2csc(Nc3cccc(C(F)(F)F)c3)n2)cc1)c1cc([N+](=O)[O-])cc(C(F)(F)F)c1,19,5,15,10,53*
CCOC(=O)c1cc(-c2ccccc2)n(CC2CC(c3ccc(OC)cc3)=NO2)n1 (configuration not stated),32,11,30,16,-4
Cc1cc(C(=O)C(C)OC(=O)c2ccc(NC(=O)CC#N)cc2)c(C)n1-c1ccc(OC(F)F)cc1 (configuration not stated),34,15,21,6,/
N#Cc1ccc(-c2ccccc2)nc1SCC(=O)c1cc2ccccc2oc1=O,-30,-8,31,6,109*
O=C(NCC1CCCO1)c1ccc(NC(=O)c2cc(F)c(F)cc2Cl)cc1 (configuration not stated),20,2,5,17,2
CC1C(=O)C(C)C(c2cccc(Br)c2)NC1c1cccc(Br)c1 (configuration not stated),5,-4,4,21,60*
CC(C)C(=O)NC(c1ccccc1)c1cc([N+](=O)[O-])c2cccnc2c1O (configuration not stated),8,14,18,11,84*
O=C(CN1c2ccccc2Sc2ccccc21)NNC(=S)Nc1ccc(Cl)cc1,21,31,38,23,89*
Nc1ncc(Br)cc1S(=O)(=O)NC1CCCCC1,26,8,13,0,-1
